Experimental data as given in PubChem BioAssay (NCATS).
Several values for one entry are separate records, joined by “and”; a condition that tells them apart may be missing. Equal entries are not always repeated. Values without a mark were called inactive. Records with an inconclusive call do not appear. Activity calls are given as the source filed them. Unless noted, calls follow the shape of the dose curve; as a rule, active = well fitted curve in either direction with a large enough effect (not every such curve was filed as active); inconclusive = small, poorly fitted or top-dose-only effect, or another doubt; inactive = flat fitted curve, though single readings scatter.

System: not listed separately
Test: Stat Signaling Pathway (AID 446);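 also: ME-180 cervical cancer cells given 40 pM IL-6 alongside compound; SIE-controlled beta-lactamase reporter measured as 460/530 nm FRET emission ratio; % is scaled to controls: 0 for no effect and ±100 for the full control effect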
Conditions: ME-180 SIE beta-lactamase reporter, IL-6 stimulated, 5 h; series mostly up to 17.2 µM; activity, negative = inhibition: at the top concentration
Summary of the method: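 ME-180 cells carrying a SIE-driven beta-lactamase reporter are stimulated with 40 pM IL-6 for 5 h at 37C in the presence of compound. The 460/530 nm FRET substrate ratio is read after 2.5 h at RT. Data are normalised to 300 pM IL-6 and to 125 nM JAK inhibitor controls.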
With C1COC(NC(C2CC2)C2CC2)=N1 the outcome was “inactive”.
In the case of Cc1oncc1C(=O)Nc1ccc(C(F)(F)F)cc1, the outcome is reported as “inactive”.
In the case of NS(=O)(=O)c1cc2c(cc1Cl)NC=NS2(=O)=O, the outcome is reported as “inactive”.
With Cc1cn[nH]c1 the “activity, negative = inhibition” value was -17.9% [at 38 µM].
With CNC[C@H](O)c1cccc(O)c1 the outcome was “inactive”.
With Cc1[nH]c(=O)c(C#N)cc1-c1ccncc1 the outcome was “inactive”.
In the case of CCCCNc1cc(C(=O)O)cc(S(N)(=O)=O)c1Oc1ccccc1, the outcome is reported as “inactive”.
In the case of COc1ccc2nc(S(=O)Cc3ncc(C)c(OC)c3C)[nH]c2c1 (configuration not stated), the outcome is reported as “inactive”.
In the case of CN1CCN(CCCN2c3ccccc3Sc3ccc(C(F)(F)F)cc32)CC1, the outcome is reported as “inactive”.
In the case of NCCc1ccc(O)c(O)c1, the “activity, negative = inhibition” value is reported as 33.1% [at 38 µM].
With NNCCc1ccccc1 the “activity, negative = inhibition” value was 14%.
With N[C@@H]1CONC1=O the outcome was “inactive”.
With O=c1n(CCCN2CCN(c3cccc(Cl)c3)CC2)nc2ccccn12 the outcome was “inactive”.

Target: Glucocorticoid receptor (Homo sapiens) (UniProt P04150)
Sequence (P04150 whole entry, looked up): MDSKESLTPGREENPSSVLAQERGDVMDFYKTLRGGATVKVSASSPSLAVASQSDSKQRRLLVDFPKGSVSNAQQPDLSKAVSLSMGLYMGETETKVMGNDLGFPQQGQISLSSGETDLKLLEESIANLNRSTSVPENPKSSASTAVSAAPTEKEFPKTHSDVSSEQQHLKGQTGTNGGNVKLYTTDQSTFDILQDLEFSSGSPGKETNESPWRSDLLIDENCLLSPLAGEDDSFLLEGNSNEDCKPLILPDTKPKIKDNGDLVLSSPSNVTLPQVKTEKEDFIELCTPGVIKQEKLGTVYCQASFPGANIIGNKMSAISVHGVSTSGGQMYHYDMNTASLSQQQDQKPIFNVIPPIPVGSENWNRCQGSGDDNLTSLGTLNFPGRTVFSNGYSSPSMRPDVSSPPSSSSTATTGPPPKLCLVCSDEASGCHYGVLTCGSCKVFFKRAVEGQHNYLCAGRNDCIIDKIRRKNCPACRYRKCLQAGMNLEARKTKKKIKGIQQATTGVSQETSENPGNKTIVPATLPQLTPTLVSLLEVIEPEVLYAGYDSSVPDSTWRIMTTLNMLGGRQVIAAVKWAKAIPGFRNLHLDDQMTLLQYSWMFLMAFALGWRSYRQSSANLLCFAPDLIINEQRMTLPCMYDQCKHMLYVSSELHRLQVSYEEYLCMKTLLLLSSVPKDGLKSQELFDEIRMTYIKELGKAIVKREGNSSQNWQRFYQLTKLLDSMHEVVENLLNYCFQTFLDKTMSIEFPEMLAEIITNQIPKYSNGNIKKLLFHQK
Test: GR-GFP Redistribution (AID 450;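 active = compounds whose dose series gives a full or clear partial fitted curve of increased nuclear translocation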; also: potency is read from the fitted curve at half-maximal effect)
Conditions: U2OS GR-GFP nuclear translocation, laser cytometry, 2 h
For Cc1cc2c(C(C)C)c(O)c(O)c(C=O)c2c(O)c1-c1c(C)cc2c(C(C)C)c(O)c(O)c(C=O)c2c1O, the Potency was > 20.6 µM and > 46 µM.
With CC(C)C[C@H](NC(=O)[C@@H](O)[C@H](N)Cc1ccccc1)C(=O)O the Potency was > 46 µM.
With Cc1oncc1C(=O)Nc1ccc(C(F)(F)F)cc1 the Potency was > 46 µM and > 20.6 µM.
With Cc1ccc2c(c1)C(=O)[C@@]1(O)CCN(c3ccccc3)C1=N2 the Potency was > 46 µM.
For CCOC(=O)N1CCC(=C2c3ccc(Cl)cc3CCc3cccnc32)CC1, the Potency was > 46 µM and > 20.6 µM.
In the case of CCC(C)(C)C(=O)O[C@H]1C[C@@H](C)C=C2C=C[C@H](C)[C@H](CC[C@@H]3C[C@@H](O)CC(=O)O3)[C@H]21, the Potency is reported as > 46 µM.
In the case of Cc1cn[nH]c1, the Potency is reported as > 46 µM.
With CCN(c1ccccc1)c1cc(NC)[n+](C)c(C)n1 the Potency was > 46 µM.
With CC(C)(Sc1ccc(CCN(CCCCC2CCCCC2)C(=O)NC2CCCCC2)cc1)C(=O)O the Potency was > 46 µM.
For CN1CCN(CCCN2c3ccccc3Sc3ccc(C(F)(F)F)cc32)CC1, the Potency was > 46 µM and > 20.6 µM.
For O=NN(CCCl)C(=O)NCCCl, the Potency was > 46 µM.
In the case of NNCCc1ccccc1, the Potency is reported as > 46 µM and > 20.6 µM.
For NC(=O)c1ccc(-c2nc(-c3ccc4c(c3)OCO4)c(-c3ccccn3)[nH]2)cc1, the Potency was > 46 µM.
In the case of N[C@@H]1CONC1=O, the Potency is reported as > 46 µM and > 20.6 µM.
